Screening results from PubChem BioAssay.
NS1 inh = blocks influenza NS1 protein function. Potency, µM (titrated, usually from 46.1 µM), for inactives: at the top dose activity, positive = more growth. actives 0.4% (n = 270,000). AID 2326; calls by dose curve; note: actives are rising curves; nearly all actives have a fitted effect of over 50% in size
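Recovery from NS1-induced slow growth read by OD600 in budding yeast switched to galactose assay medium (pH 6.0, -URA) at 1:100 dilution. Compound 23 nl per well; the matching strain lacking NS1 serves as control.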
Sm TGR block = blocks Schistosoma mansoni thioredoxin glutathione reductase | actives 3% (n = 360,000) | Potency, µM (titrated, usually from 114 µM), without a hit: at the highest dose activity change, negative = inhibition, usual class: inhibitors | purified TGR, DTNB reduction, TNB absorbance 405 nm | Q962Y6; note: % is set by controls: 0 for no effect and ±100 for the full control effect; nearly all actives have a fitted effect of over 60% in size
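Kinetic colorimetric format: TGR-catalysed, NADPH-driven DTNB reduction monitored via TNB absorbance. Enzyme dispensed at 20 nM; compound exposure 15 min at room temperature before reaction start.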
AMA1-RON2 inh = inhibitors of Plasmodium falciparum AMA1-RON2 interaction; AlphaScreen AMA1-biotinylated RON2 peptide binding; Potency, µM (titrated, usually from 58.2 µM), inactives show at the top dose activity change, negative = inhibition, usual class: inhibitors; actives 0.2% (n = 360,000); AID 720542;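 note: 0% = vehicle wells and -100% = peptide control; nearly all actives have a fitted effect of over 45% in size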
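AMA1 (3D7) with his tag at 25 nM final met compounds first, then biotinylated RON2 peptide at 25 nM; detection used donor plus acceptor beads, 10 µg/mL apiece, read by AlphaScreen after 30 min at room temperature.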
Pf growth 96h = P. falciparum growth inhibition at 96 hour, primary screen for plastid delayed-death inhibitors; P. falciparum luciferase reporter growth, 96 h; Potency, µM (series often up to 28.7 µM), for inactives: at the highest dose activity change, negative = inhibition, hits mostly inhibitors; actives 6.9% (n = 320,000); note: % is set by controls: 0 for no effect and ±100 for the full control effect
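Compounds incubated with erythrocytes infected by luciferase-expressing P. falciparum (2% hematocrit, 0.05% parasitemia final) for 96 hours, 37 C in 5% CO2. Growth inhibition scored as decreased luciferase luminescence.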
Pf growth 48h = inhibits P. falciparum growth in the first generation, 48 h; P. falciparum luciferase growth in erythrocytes, 48 h; Potency, µM (titrated, usually from 28.7 µM), for inactives: top-dose activity change, negative = inhibition, hits mostly inhibitors; actives 5.9% (n = 310,000); AID 504832; note: % is set by controls: 0 for no effect and ±100 for the full control effect
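Growth was read as firefly luciferase luminescence after a 48 h, 37 C, 5% CO2 exposure of compounds to reporter-bearing P. falciparum cultures (0.1% parasitemia, 2% hematocrit final) in Albumax-supplemented RPMI 1640.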
Starred values were filed as active, the others as inactive; ? = inconclusive; · = no result shown; ! = not active in a repeat; [ ] = another dose, or the depositor's remark. The list is not random: actives were taken first. Their share in the collection is about 11%. Unless noted, calls come from the whole dose curve; as a rule, active = well fitted curve in the direction sought with a large enough effect; inconclusive = small, poorly fitted or top-dose-only effect, or another doubt; inactive = no such curve, though single readings can be large; an effect the other way counts as inactive or inconclusive. Potency is the fitted concentration of half-maximal effect.

SMILES	NS1 inh	Sm TGR block	AMA1-RON2 inh	Pf growth 96h	Pf growth 48h
CC1CC(C)C[N+](=C2C=C(N3CCCC3)CC(C)(C)C2)C1 (stereo not given)	·	-2%	1%	?	0.37µM*
O=C(N1CCN(Cc2ccccc2)CC1)C(Cl)(Cl)Cl	-3%	-18%	2%	44%	10µM*
COCC(=O)Nc1nc2n(n1)C(c1ccccc1Cl)CC(c1ccc(OC)cc1)N2 (stereo not given)	-15%	40µM*	17%	·	-12%
Cc1ccc(C)c(OCCn2c(C3CC(=O)N(Cc4ccc(F)cc4)C3)nc3ccccc32)c1 (stereo not given)	·	-7%	·	·	·
CN1CCN(c2nc3c(S(=O)(=O)c4ccc(Br)cc4)nnn3c3ccsc23)CC1	·	1%	·	·	·
CC(CNS(=O)(=O)c1ccccc1)(c1ccccc1)N1CCCCC1 (stereo not given)	-1%	2%	2%	17%	-28%
O=[N+]([O-])c1ccccc1S(=O)(=O)Nc1cccc(S(=O)(=O)N2CCCC2)c1	·	·	10%	·	·
Cc1cc(OC(=O)c2cccc(C(F)(F)F)c2)c([N+](=O)[O-])c(=O)[nH]1	-11%	-14%	-5%	66%	37%
O=C(NC(CC(=O)N1CCN(c2ccccc2O)CC1)c1ccccc1)c1ccccc1Cl (stereo not given)	·	5%	32%	?	10µM*
CN(Cc1ccccc1)S(=O)(=O)c1ccc(Cl)c(C(=O)NCc2cccnc2)c1	·	0%	-4%	-2%	?
CC(C)CCOc1ccc(C(=O)N2CCN(c3ncccn3)CC2)cc1	-3%	8%	26%	5%	9%
CC(=O)N1CCc2cc(Br)cc(S(=O)(=O)CCC(=O)N3CCN(c4cccc(C)c4C)CC3)c21	·	3%	·	·	·
CNc1oc(Cc2ccccc2)nc1S(=O)(=O)c1ccc(Cl)cc1	-1%	13µM*	-3%	?	-8%
Cn1cnnc1SCc1ccc(C(=O)N=Nc2c(O)n(C)c3ccccc23)cc1	-1%	-7%	3%	10µM*	?
Cc1cc(C)[n+](C)n1CC(O)Cn1c2ccccc2c2ccccc21 (stereo not given)	·	-13%	0%	21%	0.59µM*
Cc1cccc(Nc2nc(N)c([N+](=O)[O-])c(N3CC(C)CC(C)C3)n2)c1 (stereo not given)	16%	4%	-20%	?	13µM*
O=C(CSc1nnc(CNC(=O)c2ccco2)o1)Nc1ccc(F)cc1	4%	4%	-4%	10µM*	8%
O=C(Nc1nnc(CC2=CCCCC2)s1)Nc1ccccc1F	-4%	6%	0%	57%	-11%
CC1CC(C)CN(c2ccc(NS(=O)(=O)c3ccccc3)cc2C(=O)O)C1 (stereo not given)	9%	1%	-12%	10%	20%
CC[n+]1ccc(C)c2cc(SC(F)(F)F)ccc21	·	-8%	-26%	0%	?
Cc1c(C(=O)N2CCCCC2)oc2ccc(S(=O)(=O)N3CC(C)CC(C)C3)cc12 (stereo not given)	-35%	-10%	-9%	12µM*	?
CCN(CC(=O)Nc1ccc2c(c1)OCO2)Cc1nc2ccccc2c(=O)[nH]1	-5%	-8%	126%	?	?
CCN1CCN(c2ccc(S(=O)(=O)N3CCCCC3)cc2NC(=O)Cc2ccc(Cl)c(Cl)c2)CC1	·	1%	-21%	10µM*	10µM*
CCCn1cc(S(=O)(=O)c2ccccc2)c(=O)c2cc(F)c(N3CCCC(C)C3)cc21 (stereo not given)	·	0%	·	·	·
Cc1ccc(NC(=O)CCS(=O)(=O)c2cc3[nH]c(=O)c(=O)[nH]c3cc2C)cc1	1%	-24%	-10%	4.1µM*	6%
SMILES	NS1 inh	Sm TGR block	AMA1-RON2 inh	Pf growth 96h	Pf growth 48h
Cc1ccccc1-c1nc2ccccc2c(=O)n1/N=C/c1ccc([N+](=O)[O-])cc1	·	·	2%	·	·
N[C@@H](Cc1ccccc1)C(=O)N1CCC(C(=O)NCC(=O)NCC(=O)O)CC1	5%	1%	36%	8%	2%
O=C1OC2(c3ccccc31)c1cc(I)c(O)c(I)c1Oc1c2cc(I)c(O)c1I	·	0.89µM*	·	8.3µM*	13µM*
CN(c1ccc(Cl)cc1)S(=O)(=O)c1nnc(NC(=O)c2ccco2)s1	-10%	20µM*!	-3%	35%	-13%
O=C(NCCN1C(=O)C2C3C=CC(C3)C2C1=O)Nc1ccccc1 (stereo not given)	-9%	?	7%	?	·
CC(C)c1ccc(Nc2nc(NCc3ccco3)nc(N3CCOCC3)n2)cc1	-55%	7%	-5%	33%	13µM*
CCCC1(C(=O)O)NC(c2ccc(OC)cc2O)C2C(=O)N(c3ccc(OC)cc3)C(=O)C21 (stereo not given)	5%	-1%	118%	15µM*	·
CCOCCCN1C(=O)c2ccccc2CC1(C)C(=O)NC1CCCCC1 (stereo not given)	·	8%	·	·	·
Cc1cc(Cl)ccc1NC(=O)c1cc2ccccn2n1	·	1%	·	·	·
COc1ccc(S(=O)(=O)Nc2cccc3c2O[C@H](CN(C)S(=O)(=O)c2cn(C)cn2)[C@@H](C)CN([C@H](C)CO)C3=O)cc1	·	·	-4%	·	·
COc1ccccc1CNC(=O)c1cccc(-c2ccc(C)c3ccccc23)n1	0%	-17%	·	15µM*	?
C=CCc1cc(Cl)ccc1OCCOCCNCCOC	-9%	6%	4%	?	-15%
COc1ccc(CN2CCNC(=O)C2CC(=O)NC2CCCC2)c(C)c1C (stereo not given)	-8%	?	12%	35%	-1%
COc1ccc(-c2cc(OC(=O)c3cccc(C)c3)c3c(C)oc(C)c3c(=O)c2)cc1	·	13µM*	·	·	·
CCCn1c2ccccc2c2cnn(CC(=O)NCCCN3CCCC(C)C3)c(=O)c21 (stereo not given)	-3%	1%	2%	15µM*	-13%
O=C(c1cccc(N2C(=O)C3CC=CCC3C2=O)c1)N1CCN(c2ccccc2)CC1 (stereo not given)	3%	5%	4%	?	12µM*
O=C(CCc1ccc(S(=O)(=O)NCCc2ccccc2)cc1)NCc1ccco1	0%	45µM*	-1%	-9%	-20%
COc1cc2c(cc1NC(=O)C(C)N1CCN(S(=O)(=O)c3ccccc3[N+](=O)[O-])CC1)oc1ccccc12 (stereo not given)	1%	-8%	10%	5.9µM*	·
CCOC(=O)c1cc(-c2ccccc2)sc1NC(=O)C(C)OC(=O)c1ccncc1 (stereo not given)	-5%	0%	6%	-40%	39%
Cc1ccc(C(C)C)c(OCCSc2nc(-c3ccccc3F)nc3cc(=O)[nH]n23)c1	·	2%	·	·	·
CC(C)c1nnc(SCC(=O)NCc2ccco2)n1C	5%	?	37%	18%	1%
CCc1cccc(NC(=O)c2ccc3c(c2)c(C)c(C)n3Cc2ccc(F)cc2)c1	·	9%	·	·	·
COc1ccc(-n2ccc(-c3nn(-c4cccc(C(F)(F)F)c4)ccc3=O)n2)cc1	17%	-1%	2%	3.3µM*	7.4µM*
COc1ccc2nc(NC(=O)C3CCN(S(=O)(=O)c4cccc5nsnc45)CC3)sc2c1	?	16%	-1%	10µM*	?
CC(=O)Nc1cccc(-c2cnc(NC(C)=O)cn2)c1	·	·	-4%	·	·
